# The source made the active and inactive calls. Calls follow the shape of the full dose curve.
# Assay: qHTS assay to identify small molecule agonists of the sonic hedgehog signaling (Shh) pathway (AID 1259368);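 also: NIH/3T3-derived 3T3Gli1-Luc cells carrying a stable Gli1-driven firefly luciferase reporter; nearly all actives have a fitted effect of over 15% in size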
# Settings: NIH/3T3 Gli1-Luc reporter, luciferase, 24 h; series mostly up to 92.4 µM
# Excerpt: National Center for Advancing Translational Sciences [NCATS]
# NIH Chemical Genomics Center [NCGC]
# U.S. Environmental Protection Agency [EPA]
# National Institutes of Environmental Health Sciences [NIEHS]
# National Toxicology Program [NTP]
# The sonic hedgehog (Shh) pathway is essential for normal embryonic development. Dysregulation of the Shh pathway can cause severe developmental defects in organs. Therefore chemicals that interfere with the pathway are potential developmental toxicants. A cell line designated 3T3Gli1-Luc (DMB/OARSA/CFSAN/FDA, Laurel, MD), a NIH/3T3 derived clone containing stably integrated Gli1-Luc reporter is used to detect chemical interference of the Shh pathway, by changes in the expression of the firefly Luc gene under the control of the Gli1 transcriptional response element. This cell line was used to screen Tox21 libraries for identifying and prioritizing the potential developmental toxicants that interfere Shh pathway.
# 3T3 Gli1-Luc cells were dispensed at 2,000 per well in 5uL of culture medium into white solid bottom 1536-well plates (Greiner Bio-One, Monroe, NC) using a Multidrop Combi (Thermo Scientific, Waltham, MA) dispenser. The assay plates were incubated at 37 C and 5% CO2 for 4hr, and then 23nL of compounds dissolved in DMSO and positive control were transferred using a Pintool station (Wako, San Diego, CA). The assay plates were incubated at 37C and 5% CO2 for 24hr. For luciferase read, 4uL of Amplite Luciferase reporter gene assay reagent (AAT Bioquest, Inc. Sunnyvale, CA) was added to each well of the assay plates using Flying Reagent Dispenser (FRD, Aurora Discovery, San Diego, CA) and incubated at room temperature for 30min. The luminescence signal was measured using a ViewLux plate reader (Perkin Elmer, Shelton, CT).
row,Compound,outcome
1,CCCCCCCCCCCC(=O)O,inactive
2,CCC[N+]1(C)CCCCC1,inactive
3,COP(=O)(OC)OC=C(Cl)Cl,inactive
4,O=C(O)COc1ccc(Cl)cc1Cl,inactive
5,CCOP(=S)(OCC)Oc1ccc2c(C)c(Cl)c(=O)oc2c1,inactive
6,CC[N+](CC)(CC)CC,inactive
7,CCC(=O)C(CC(C)N(C)C)(c1ccccc1)c1ccccc1 (stereo not given),inactive
8,CN(C)[C@@H]1C(=O)C(C(N)=O)=C(O)[C@@]2(O)C(=O)C3=C(O)c4c(O)cccc4[C@@](C)(O)[C@H]3[C@H](O)[C@@H]12,inactive
9,Nc1ccccc1,inactive
10,CC[N+]1(C)CCCC1,inactive
11,CCCn1cc[n+](C)c1,inactive
12,COP(=O)(OC)C(O)C(Cl)(Cl)Cl (stereo not given),inactive
13,O=[N+]([O-])c1ccccc1O,inactive
14,Cc1cc(-c2ccc(N)c(C)c2)ccc1N,inactive
15,O=c1nc(O)n(Cl)c(=O)n1Cl,inactive
16,CNC,inactive
17,CCCCCC[n+]1ccccc1,inactive
18,C1CCC(NC2CCCCC2)CC1,inactive
19,C[C@]12CCC(=O)C=C1CC[C@@H]1[C@@H]2CC[C@]2(C)C(=O)CC[C@@H]12,inactive
20,CC(Cl)(Cl)C(=O)O,inactive

row,Compound,outcome
1,CCCC[N+]1(C)CCCCC1,inactive
2,Oc1cccc2cccnc12,inactive
3,CCCCn1cc[n+](C)c1,inactive
4,CCCC[n+]1ccccc1C,inactive
5,Nc1ccc(Cl)cc1,inactive
6,O=C(O)CC(O)(CC(=O)O)C(=O)O,inactive
7,CCn1cc[n+](C)c1C,inactive
8,CC(=O)[O][Hg][c]1ccccc1,inactive
9,CCCCCCCCCCCCCCCCn1cc[n+](C)c1,inactive
10,Nc1ccc(-c2ccc(N)c(Cl)c2)cc1Cl,inactive
11,Cc1cc(Cl)ccc1OCC(=O)O,inactive
12,CCCCCCn1cc[n+](C)c1,inactive
13,Cc1cc(Cl)ccc1N,inactive
14,C[N+](C)(C)Cc1ccccc1,inactive
15,COc1ccc(N)cc1,inactive
16,CCCCn1cc[n+](C)c1C,inactive
17,O=C(O)c1nc(Cl)ccc1Cl,inactive
18,Nc1ccc(-c2ccc(N)cc2)cc1,inactive
19,CCNc1nc(Cl)nc(NCC)n1,inactive
20,CCCC[N+]1(C)CCCC1,inactive

# Source: PubChem BioAssay (Tox21)
